Values joined by “and” are separate entries in the source; they are usually repeats but may differ in a detail not shown here. Equal values may be shown once. Results filed as inconclusive are left out. Entries that show only a call come without a potency. A structure can be active in one record and inactive in another. Active and inactive are the calls of the source. Unless noted, the call rests on the fitted dose curve.
Tests used:
[1] = Nuclear factor erythroid 2-related factor 2/antioxidant responsive element (Nrf2/ARE) small molecule agonists: luciferase reporter gene qHTS assay in human keratinocytes (AID 1919969); further: nearly all actives have a fitted effect of over 35% in size; further: potency means the concentration at half of the fitted maximal effect
[2] = target: Gonadotropin-releasing hormone receptor (Homo sapiens) (UniProt P30968); assay: Human gonadotropin-releasing hormone receptor (GnRHR) small molecule agonists, calcium flux assay in GnRHR-HEK293 cells (AID 1920063); further: nearly all actives have a fitted effect of over 35% in size; further: potency means the concentration at half of the fitted maximal effect
Sequence of Gonadotropin-releasing hormone receptor (Homo sapiens) (P30968 whole entry, looked up): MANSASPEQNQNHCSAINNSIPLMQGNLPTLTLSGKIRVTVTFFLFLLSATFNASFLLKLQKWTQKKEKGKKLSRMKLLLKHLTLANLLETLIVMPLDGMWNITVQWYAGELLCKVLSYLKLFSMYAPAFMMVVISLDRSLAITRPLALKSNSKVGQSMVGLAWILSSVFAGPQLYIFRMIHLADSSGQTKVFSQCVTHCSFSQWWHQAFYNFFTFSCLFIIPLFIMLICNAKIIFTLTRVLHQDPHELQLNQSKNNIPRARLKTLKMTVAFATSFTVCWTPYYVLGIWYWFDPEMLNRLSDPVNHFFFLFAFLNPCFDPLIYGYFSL
Procedure, shortened: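 Fluorescence kinetics (480 nm excitation, 540 nm emission; 3 min, 1 s steps) report calcium mobilisation in human GnRHR-HEK293 cells in agonist mode. Dye incubation: 1 h, 37 C.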

[3] = target: KiSS-1 receptor (Homo sapiens) (UniProt Q969F8); assay: Human kisspeptin (KISS1R) small molecule agonists, calcium flux assay in KISS1R-HEK293 cells (AID 1920064; active means well fitted curve in the direction sought with a large enough effect in the repeat runs; an effect the other way counts as inactive or inconclusive; further: potency means the concentration at half of the fitted maximal effect)
Sequence of KiSS-1 receptor (Homo sapiens) (Q969F8 whole entry, looked up): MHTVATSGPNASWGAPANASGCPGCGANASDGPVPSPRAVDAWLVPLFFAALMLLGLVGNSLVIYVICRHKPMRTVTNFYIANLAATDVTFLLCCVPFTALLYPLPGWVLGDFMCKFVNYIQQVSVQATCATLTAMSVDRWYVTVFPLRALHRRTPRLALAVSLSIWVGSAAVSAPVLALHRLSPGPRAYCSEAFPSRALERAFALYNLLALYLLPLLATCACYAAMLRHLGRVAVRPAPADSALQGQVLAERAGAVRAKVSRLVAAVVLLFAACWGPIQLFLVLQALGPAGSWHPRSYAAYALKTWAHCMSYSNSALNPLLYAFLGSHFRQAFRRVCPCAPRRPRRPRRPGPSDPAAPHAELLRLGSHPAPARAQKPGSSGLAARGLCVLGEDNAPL
Procedure, shortened: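 Measures KISS1R agonism through calcium-sensitive dye fluorescence in stably transfected HEK293 cells, read for 3 min after pin-tool compound delivery; 15-point titrations in triplicate.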

[4] = G protein-coupled receptor (GPCR) small molecule agonists, calcium flux assay: HEK293 wild type cell line counter screen (AID 1920065)
Procedure, shortened: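 Readout: fluorescence at 480 nm excitation/540 nm emission, sampled at 1 s intervals for 3 min. Cells had been cultured 18 h, then dye-loaded 1 h at 37 C before compound or ATP addition.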

[5] = p53 small molecule agonists, cell-based qHTS assay with human liver microsomes (AID 1963577);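 further: p53 response element beta-lactamase reporter cells with liver microsomes plus NADPH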
Procedure, shortened: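 Steps: plate p53RE-bla cells, incubate 5 h at 37 C; add compound in DMSO; add microsomes (0.5 mg/mL final) and NADPH (0.5 mg/mL final); incubate 16 h at 37 C; add LiveBLAzer, 2 h RT; read fluorescence.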

[6] = p53 small molecule agonists, cell-based qHTS assay with rat liver microsomes (AID 1963578)
Procedure, shortened: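 Metabolic activation is supplied by rat liver microsomes with NADPH (each 0.5 mg/mL final). p53RE-bla cells incubate with compound 16 h at 37 C; reporter activity is measured by LiveBLAzer fluorescence.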

[7] = p53 small molecule agonists, cell-based qHTS assay with human liver microsomes: qHTS cell viability counter screen (AID 1963579); further: nearly all actives have a fitted effect of over 45% in size; further: potency means the concentration at half of the fitted maximal effect
Procedure, shortened: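 After the 460/530 nm beta-lactamase read, CellTiter-Glo was added to the same wells and luminescence measured after 30 min at room temperature, giving viability of p53RE-bla cells treated 16 h with compounds plus microsomes and NADPH.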

[8] = p53 small molecule agonists, cell-based qHTS assay with rat liver microsomes: qHTS cell viability counter screen (AID 1963580); further: nearly all actives have a fitted effect of over 45% in size; further: potency means the concentration at half of the fitted maximal effect
Procedure, shortened: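 In HCT-116 cells carrying a p53 response element-bla reporter, compounds were metabolically activated in situ by rat liver microsomes with NADPH over 16 h. Cell ATP content then served as the cytotoxicity measure.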

[9] = p53 small molecule agonists, cell-based qHTS assay: qHTS cell viability counter screen (AID 1963581); further: nearly all actives have a fitted effect of over 45% in size; further: potency means the concentration at half of the fitted maximal effect
Procedure, shortened: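 In the same plates used for the p53 bla reporter, HCT-116 cells given compounds for 16 h at 37 C received CellTiter-Glo; luminescence was recorded 30 min later at room temperature.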

[10] = p53 small molecule agonists, cell-based qHTS assay (AID 1963582; active means well fitted activation curve with a large enough effect in the signal ratio in the repeat runs, not every such curve was filed as active; the % refers to the signal ratio; further: potency means the concentration at half of the fitted maximal effect)
Procedure, shortened: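 Compounds are pin-transferred in DMSO onto p53RE-bla cells and incubated 16 h at 37 C. The B/G FRET beta-lactamase substrate is then applied for 2 h at RT and fluorescence recorded.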

[11] = target: 5-hydroxytryptamine receptor 2A (Homo sapiens) (UniProt P28223); assay: 5-hydroxytryptamine receptor 2A (HTR2A) small molecule antagonists, cell-based qHTS assay (AID 1963586); further: nearly all actives have a fitted effect of over 45% in size; further: potency means the concentration at half of the fitted maximal effect
Sequence of 5-hydroxytryptamine receptor 2A (Homo sapiens) (P28223 whole entry, looked up): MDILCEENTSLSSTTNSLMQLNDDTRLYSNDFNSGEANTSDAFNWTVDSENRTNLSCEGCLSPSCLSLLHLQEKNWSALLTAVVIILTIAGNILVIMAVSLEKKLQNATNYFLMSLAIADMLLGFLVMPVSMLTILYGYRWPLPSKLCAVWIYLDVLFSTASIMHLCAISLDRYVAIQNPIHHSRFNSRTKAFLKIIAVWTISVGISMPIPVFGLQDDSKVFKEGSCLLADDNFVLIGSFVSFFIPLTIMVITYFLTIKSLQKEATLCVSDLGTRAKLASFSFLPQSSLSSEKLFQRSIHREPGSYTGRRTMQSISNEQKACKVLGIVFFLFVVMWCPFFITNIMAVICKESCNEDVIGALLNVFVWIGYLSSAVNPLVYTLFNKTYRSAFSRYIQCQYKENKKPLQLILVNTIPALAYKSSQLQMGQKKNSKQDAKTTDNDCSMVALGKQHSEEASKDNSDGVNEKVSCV
Procedure, shortened: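 Antagonist-mode intracellular calcium assay: DOI (4 nM) added after 5 min compound pre-incubation at room temperature to dye-loaded HTR2A-CHO cells. Fluorescence followed for 3 min, sampled every second.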

[12] = target: 5-hydroxytryptamine receptor 2A (Homo sapiens) (UniProt P28223); assay: 5-hydroxytryptamine receptor 2A (HTR2A) small molecule agonists, cell-based qHTS assay (AID 1963587); further: nearly all actives have a fitted effect of over 30% in size; further: potency means the concentration at half of the fitted maximal effect
Procedure, shortened: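 HTR2A-CHO cells, plated 18 h at 37 C/5% CO2, dye-loaded 1 h at 37 C; compounds in DMSO added by pin tool (agonist mode). Intracellular calcium flux read as kinetic fluorescence on FDSS over 2 min at 1 s intervals.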

[13] = target: Muscarinic acetylcholine receptor M1 (Homo sapiens) (UniProt P11229); assay: Cholinergic receptor muscarinic 1 (CHRM1) small molecule antagonists, cell-based qHTS assay (AID 1963588); further: nearly all actives have a fitted effect of over 40% in size
Sequence of Muscarinic acetylcholine receptor M1 (Homo sapiens) (P11229 whole entry, looked up): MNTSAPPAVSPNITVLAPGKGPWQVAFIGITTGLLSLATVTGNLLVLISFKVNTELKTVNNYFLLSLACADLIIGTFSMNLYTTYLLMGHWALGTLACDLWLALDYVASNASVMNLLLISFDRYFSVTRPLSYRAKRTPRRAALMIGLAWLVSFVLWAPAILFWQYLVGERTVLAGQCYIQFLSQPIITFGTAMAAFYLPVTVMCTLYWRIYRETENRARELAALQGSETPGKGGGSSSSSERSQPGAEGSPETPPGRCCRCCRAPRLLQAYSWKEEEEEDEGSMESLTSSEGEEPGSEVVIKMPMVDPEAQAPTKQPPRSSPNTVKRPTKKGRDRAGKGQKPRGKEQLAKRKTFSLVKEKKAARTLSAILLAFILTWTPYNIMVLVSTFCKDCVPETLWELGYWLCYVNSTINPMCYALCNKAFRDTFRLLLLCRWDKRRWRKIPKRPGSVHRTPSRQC
Procedure, shortened: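 CHRM1-CHO calcium-flux assay, antagonist mode. Cells were seeded 18 h, dye-loaded 1 h at 37 C and given compound for 5 min at RT, then acetylcholine was added at 50nM. FDSS fluorescence was read 3 min; 15 concentrations, three runs.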

[14] = target: Muscarinic acetylcholine receptor M1 (Homo sapiens) (UniProt P11229); assay: Cholinergic receptor muscarinic 1 (CHRM1) small molecule agonists, cell-based qHTS assay (AID 1963589); further: nearly all actives have a fitted effect of over 35% in size
Procedure, shortened: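 Each compound was tested at 15 concentrations across three independent runs on dye-loaded CHO cells stably expressing human CHRM1, reading intracellular calcium fluorescence kinetically at 1 sec intervals.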

[15] = cAMP Responsive Elements (CRE) small molecule agonists, cell-based qHTS assay (AID 1963590)
Procedure, shortened: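 Cell line: CRE-bla HEK 293T; medium DMEM/10% dialyzed FBS/0.1 mM NEAA/1 mM pyruvate/25 mM HEPES; 3 h compound exposure; beta-lactamase FRET readout after 2 h substrate loading at RT.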

[16] = cAMP Responsive Elements (CRE) small molecule antagonists, cell-based qHTS assay (AID 1963591; active means well fitted inhibition curve with a large enough effect in the signal ratio in the repeat runs, not every such curve was filed as active; the % refers to the signal ratio; further: potency means the concentration at half of the fitted maximal effect)
Procedure, shortened: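 Inhibition of NKH477-driven (0.25 uM final) CRE-beta-lactamase signal in HEK293T cells, 3 h compound exposure at 37 °C, detected by FRET substrate fluorescence.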

[17] = target: Beta-2 adrenergic receptor (Homo sapiens) (UniProt P07550); assay: Adrenergic beta2 receptor (ADRB2) small molecule antagonists, cell-based qHTS assay (AID 1963592); further: nearly all actives have a fitted effect of over 50% in size; further: potency means the concentration at half of the fitted maximal effect
Sequence of Beta-2 adrenergic receptor (Homo sapiens) (P07550 whole entry, looked up): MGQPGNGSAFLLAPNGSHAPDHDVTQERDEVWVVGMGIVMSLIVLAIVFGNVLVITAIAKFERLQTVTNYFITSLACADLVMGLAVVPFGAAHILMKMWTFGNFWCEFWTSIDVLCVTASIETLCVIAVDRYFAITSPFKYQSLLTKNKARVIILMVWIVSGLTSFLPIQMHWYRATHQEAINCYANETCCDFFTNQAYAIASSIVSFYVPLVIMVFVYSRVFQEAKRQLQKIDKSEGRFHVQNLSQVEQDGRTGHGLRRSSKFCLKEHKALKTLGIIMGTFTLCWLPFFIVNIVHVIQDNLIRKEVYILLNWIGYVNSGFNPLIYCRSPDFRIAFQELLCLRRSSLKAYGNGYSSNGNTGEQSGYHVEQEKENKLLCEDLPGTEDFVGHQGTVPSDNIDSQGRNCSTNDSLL
Procedure, shortened: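 Cells (CHO, stable ADRB2 overexpression) incubated 18-20hr at 37C; compounds added from DMSO; agonist mix (1nM isoproterenol, 100uM IBMX, 25uM Ro-20-1724) added; 0.5hr RT; d2-cAMP and anti-cAMP-cryptate added; 1hr RT; 665/615 nm read.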

[18] = target: D(2) dopamine receptor (Homo sapiens) (UniProt P14416); assay: Dopamine D2 receptor (DRD2) small molecule agonists, cell-based qHTS assay (AID 1963594); further: nearly all actives have a fitted effect of over 35% in size; further: potency means the concentration at half of the fitted maximal effect
Sequence of D(2) dopamine receptor (Homo sapiens) (P14416 whole entry, looked up): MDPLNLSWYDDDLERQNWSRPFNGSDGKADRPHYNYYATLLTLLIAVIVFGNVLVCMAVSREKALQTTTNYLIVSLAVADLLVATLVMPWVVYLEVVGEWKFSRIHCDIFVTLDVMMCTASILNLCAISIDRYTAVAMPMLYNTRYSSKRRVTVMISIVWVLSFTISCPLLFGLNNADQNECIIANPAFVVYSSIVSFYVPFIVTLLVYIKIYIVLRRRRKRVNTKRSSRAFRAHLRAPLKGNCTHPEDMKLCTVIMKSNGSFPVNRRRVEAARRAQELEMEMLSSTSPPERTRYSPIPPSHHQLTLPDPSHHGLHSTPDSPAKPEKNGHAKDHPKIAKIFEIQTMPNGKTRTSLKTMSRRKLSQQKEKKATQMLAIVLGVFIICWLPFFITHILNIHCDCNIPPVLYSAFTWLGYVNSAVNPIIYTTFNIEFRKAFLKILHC
Procedure, shortened: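 HEK293 cells stably expressing DRD2 were cultured 24 h at 37 C, then given Ro20-1724 (0.1 mM final) and compounds for 10 min at room temperature. NKH477 (200nM) was then added for 30 min. cAMP was read by HTRF.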

[19] = target: D(2) dopamine receptor (Homo sapiens) (UniProt P14416); assay: Dopamine D2 receptor (DRD2) small molecule antagonists, cell-based qHTS assay (AID 1963595; active means well fitted inhibition curve with a large enough effect in the signal ratio in the repeat runs, with a control signal flat; the % refers to the signal ratio; further: potency means the concentration at half of the fitted maximal effect)
Procedure, shortened: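 Antagonist mode in DRD2-HEK293 cells: after compound addition with 0.1 mM Ro20-1724, cells received quinpirole (12 nM) and NKH477 (200 nM) for 30 min at room temperature; HTRF cAMP read after 1 h detection.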

[20] = Nuclear factor erythroid 2-related factor 2/antioxidant responsive element (Nrf2/ARE) small molecule agonists: qHTS cell viability counter screen in human keratinocytes (AID 1919968; active means well fitted curve in the direction sought with a large enough effect in the repeat runs; an effect the other way counts as inactive or inconclusive; further: nearly all actives have a fitted effect of over 55% in size; further: potency means the concentration at half of the fitted maximal effect)
Procedure, shortened: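 Measured as CellTiter-Fluor fluorescence, this readout tracks cytotoxicity in the same wells as the ARE-luciferase screen. HaCaT reporter cells (1,500/well) received compounds after a 5 h pre-incubation and were exposed for 23 h.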

Structure (SMILES)	Potency [1]	Potency [2]	Potency [3]	Potency [4]	Potency [5]	Potency [6]	Potency [7]	Potency [8]	Potency [9]	Potency [10]	Potency [11]	Potency [12]	Potency [13]	Potency [14]	Potency [15]	Potency [16]	Potency [17]	Potency [18]	Potency [19]	Potency [20]
CN[C@@H](C)[C@H](O)c1ccccc1	inactive	inactive	inactive	inactive	inactive	inactive	inactive	inactive	inactive	inactive	inactive	inactive	inactive	inactive	inactive	inactive	inactive	inactive	inactive	–
CCC[CH2][Sn]([CH2]CCC)([O]C(C)=O)[O]C(C)=O	0.0978 µM (active)	inactive	inactive	inactive	inactive	inactive	inactive	inactive	inactive	inactive	inactive	inactive	inactive	inactive	–	inactive	inactive	–	inactive	–
C[C@@H]1C[C@@H]([C@H](O)CC2CC(=O)NC(=O)C2)C(=O)[C@@H](C)C1	inactive	inactive	inactive	inactive	inactive	inactive	inactive	inactive	inactive	inactive	–	–	–	–	inactive	8.58 µM (active) and 8.3 µM (active) and 2.66 µM (active)	inactive	inactive	inactive	–
ClC(Cl)=C(c1ccc(Cl)cc1)c1ccccc1Cl	inactive	inactive	inactive	inactive	inactive	inactive	inactive	–	inactive	–	–	inactive	inactive	inactive	–	inactive	inactive	inactive	–	–
COc1ccccc1N1CCNCC1	inactive	inactive	inactive	inactive	inactive	inactive	–	inactive	inactive	inactive	0.729 µM (active)	1.69 µM (active)	inactive	inactive	inactive	inactive	13.3 µM (active)	–	–	–
CC1(C)C(C(=O)OC(C#N)c2cccc(Oc3ccccc3)c2)C1(C)C (stereo not given)	inactive	inactive	inactive	inactive	inactive	inactive	inactive	inactive	inactive	–	inactive	39.2 µM (active) and inactive	inactive	inactive	inactive	inactive	inactive	–	inactive	–
O=NN1CCN(N=O)CC1	inactive	inactive	inactive	inactive	inactive	inactive	inactive	inactive	inactive	inactive	inactive	inactive	–	–	inactive	inactive	inactive	inactive	inactive	–
COc1cccc2c1cc([N+](=O)[O-])c1c(C(=O)O)cc3c(c12)OCO3	12.2 µM (active)	inactive	inactive	inactive	inactive	inactive	inactive	–	inactive	–	inactive	inactive	inactive	inactive	–	–	inactive	inactive	–	–
O=C(O)CC(Cl)C(=O)O (stereo not given)	inactive	inactive	inactive	inactive	inactive	inactive	inactive	inactive	inactive	inactive	inactive	inactive	inactive	inactive	inactive	–	inactive	inactive	inactive	–
CCCOCC(=Nc1ccc(Cl)cc1C(F)(F)F)n1ccnc1	27.3 µM (active)	inactive	inactive	inactive	inactive	inactive	inactive	–	–	–	–	–	–	–	–	–	inactive	–	–	–
CC(C)N1C(=O)N(c2ccccc2)CSC1=NC(C)(C)C	inactive	inactive	inactive	inactive	inactive	inactive	inactive	inactive	inactive	–	inactive	inactive	inactive	inactive	–	–	inactive	inactive	inactive	–
CCCN(CCCl)c1c([N+](=O)[O-])cc(C(F)(F)F)cc1[N+](=O)[O-]	inactive	inactive	inactive	inactive	inactive	inactive	inactive	inactive	inactive	–	inactive	inactive	–	inactive	inactive	inactive	inactive	inactive	inactive	–
[O-][Br+2]([O-])O	inactive	inactive	inactive	inactive	inactive	inactive	inactive	inactive	inactive	inactive	inactive	inactive	inactive	inactive	inactive	–	inactive	inactive	–	–
C[C@]12C/C(=C/O)C(=O)C[C@@H]1CC[C@@H]1[C@@H]2CC[C@@]2(C)[C@H]1CC[C@]2(C)O	27.6 µM (active) and 6.68 µM (active)	inactive	inactive	inactive	inactive	inactive	36.7 µM (active) and inactive	inactive	36.7 µM (active)	–	–	–	–	–	–	–	inactive	inactive	inactive	–
CC1CCCC1	–	–	–	–	inactive	inactive	–	inactive	inactive	inactive	–	–	–	–	–	–	–	–	–	inactive
Cc1ccc([N+](=O)[O-])[c]2c1[O][Hg]2	2.66 µM (active)	16.9 µM (active)	inactive	inactive	inactive	inactive	15.8 µM (active)	15.8 µM (active)	8.9 µM (active)	–	7.29 µM (active)	23.9 µM (active)	inactive	–	–	–	29.8 µM (active)	32.2 µM (active)	–	–
ClC1=C(Cl)C2(Cl)C(CBr)CC1(Cl)C2(Cl)Cl (stereo not given)	inactive	inactive	inactive	inactive	inactive	inactive	inactive	inactive	inactive	inactive	inactive	inactive	inactive	inactive	inactive	inactive	inactive	inactive	inactive	–
O=S1OC[C@@H]2[C@H](CO1)[C@]1(Cl)C(Cl)=C(Cl)[C@@]2(Cl)C1(Cl)Cl (stereo not given in full)	24.3 µM (active)	inactive	inactive	inactive	inactive	inactive	–	inactive	inactive	–	inactive	inactive	inactive	inactive	–	–	inactive	inactive	–	–
ClC1=C(Cl)[C@]2(Cl)[C@@H]3[C@@H]4C[C@@H]([C@H]5O[C@@H]45)[C@@H]3[C@@]1(Cl)C2(Cl)Cl	–	–	23.7 µM (active)	–	–	–	–	–	inactive	–	–	–	–	–	–	–	–	–	68.6 µM (active)	48.6 µM (active)
Cc1cc(C(C)(C)c2cc(C)c(O)c(C)c2)cc(C)c1O	inactive	33.5 µM (active)	inactive	inactive	inactive	inactive	–	–	–	–	–	23.7 µM (active)	inactive	–	–	–	–	inactive	–	–
CCOP(=O)(OCC)Oc1cc(C)nc(C(C)C)n1	inactive	inactive	inactive	inactive	–	–	inactive	inactive	inactive	inactive	inactive	inactive	inactive	inactive	inactive	inactive	inactive	inactive	inactive	–
C[C@]12CC[C@H](O)C[C@H]1CC[C@@H]1[C@@H]2C[C@@H](O)[C@]2(C)[C@@H](C3=CC(=O)OC3)CC[C@]12O	3.44 µM (active)	inactive	inactive	inactive	inactive	inactive	–	–	1.82 µM (active)	–	inactive	inactive	inactive	–	–	–	–	inactive	–	–
CC(=O)/C=C/c1ccc2c(c1)OCO2	61.4 µM (active)	inactive	inactive	inactive	inactive	–	–	–	inactive	41 µM (active)	inactive	–	–	–	–	–	–	inactive	–	–
Nc1ccc(Cc2ccc(N)c(Cl)c2)cc1Cl	inactive	inactive	inactive	inactive	–	inactive	–	–	inactive	inactive	–	–	inactive	–	–	–	–	inactive	inactive	–
O=C(Oc1ccc(Br)cc1)N1CCN2CCC1CC2	inactive	inactive	inactive	inactive	–	inactive	inactive	–	inactive	inactive	inactive	inactive	–	inactive	inactive	inactive	inactive	–	inactive	–
